In PubChem BioAssay:
Activity calls are given as the source filed them.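 Rule for the calls, unless noted: active = compound that reduces growth-factor-driven endothelial tube area in a mixed cell culture, no cutoff stated; inactive = the rest.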

Columns and labels:
[1] = Wnt pathway potentiators raising nuclear beta-catenin – imaging, WNT3A-conditioned medium, mouse C2C12, NPC library, primary screen (AID 1117326; in the data active = nuclear beta-catenin stimulation mostly above about 4.2%, no sharp cut-off; inactive = mostly below about 10%; note: reference of the scale not given here); settings: stronger effect = higher value
[2] = stimulators of insulin release from INS-1E, primary screen, cell-based, 5 mM glucose, NPC library (AID 1117329;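 active = compound raises insulin release from rat beta cells at 5 mM glucose, no numeric limit stated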; note: reference of the scale not given here); settings: rat INS-1E insulin secretion, at 10 µM, stronger effect = higher value
[3] = growth inhibition of GSK3B-pretreated HCT116 cells – cell-based, CellTiter-Glo, 0.2 to 20 µM (AID 1117336;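 active = compounds lowering colon cancer cell viability after pretreatment blocking the GSK3B kinase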); settings: HCT116 viability after GSK3B inhibitor, at 20 µM, stronger effect = higher value
[4] = inhibition of endothelial tube formation, primary screen, imaging, VEGF stimulated, CD31 staining, tube area, NPC library (AID 1117340); settings: VEGF-stimulated ADSC/ECFC co-culture, at 10 µM, stronger effect = higher value
[5] = GLP1 release stimulators, primary, NCI-H716, NPC library (AID 1117341;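 active = compound raises GLP1 secretion from the human gut endocrine cells, with no numeric limit stated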; note: reference of the scale not given here); settings: NCI-H716 cells, at 10 µM, stronger effect = higher value
[6] = HCT116 colon cancer cell growth inhibition, primary screen, CellTiter-Glo luminescence, NPC library (AID 1117342;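 active = compounds that lower survival of HCT116 colon cancer cells in the luminescence readout, no numeric limit stated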); settings: at 20 µM (top of the series)
[7] = reduced SW480 viability measured with CellTiter-Glo, NPC library, primary (AID 1117343;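 active = compounds that lower viability of the colon cancer cells in the luminescence readout, with no numeric limit stated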); settings: CellTiter-Glo luminescence; at 20 µM (top of the series)
[8] = NPC library primary testing for decreased DLD-1 cell viability via CellTiter-Glo (AID 1117346;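 active = compounds that lower survival of DLD-1 colon cancer cells in the luminescence readout, no cutoff given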); settings: DLD-1 viability, CellTiter-Glo luminescence; at 20 µM (top of the series)

Row | SMILES | nuclear beta-catenin stimulation ([1]; at 10 µM) | nuclear beta-catenin stimulation ([1]; stimulation, at 2 µM) [%] | insulin secretion stimulation [2] | viability decrease [3] | tube area decrease [4] | GLP1 secretion stimulation [5] | inhibition of viability [6] | viability decrease (inhibition) [7] | viability decrease (inhibition) [8]
1 | NCC[C@H](O)C(=O)N[C@@H]1C[C@H](N)[C@@H](O[C@H]2O[C@H](CN)[C@@H](O)[C@H](O)[C@@H]2O)[C@H](O)[C@@H]1O[C@H]1O[C@H](CO)[C@@H](O)[C@H](N)[C@@H]1O | 0.4% (inactive) | -1.1 | 1.1% (inactive) | -9.3% (inactive) | -7.9% (inactive) | 0.5% (inactive) | -2.7% (inactive) | -3.7% (inactive) | 0.5% (inactive)
2 | Nc1ncnc(Nc2ccccc2)n1 | 0.5% (inactive) | 0.6 | -1.2% (inactive) | 3.65% (inactive) | -16% (inactive) | -0.9% (inactive) | 2.7% (inactive) | 51.8% (active) | 19.1% (inactive)
3 | CC(C)OP(=O)(CP(=O)(OC(C)C)OC(C)C)OC(C)C | -0.3% (inactive) | 1.5 | 0.8% (inactive) | -8.5% (inactive) | 11.4% (inactive) | -0.8% (inactive) | 1.5% (inactive) | -11.1% (inactive) | 10.4% (inactive)
4 | CCCCCCCCCCCCCC[N+](C)(C)Cc1ccccc1 | 55% (active) | -0.7 | 3.5% (inactive) | 99.5% (active) | 109% (active) | -0.6% (inactive) | 99.2% (active) | 101% (active) | 102% (active)
5 | CC(C)(Oc1ccc(Cl)cc1)C(=O)OCCCOC(=O)C(C)(C)Oc1ccc(Cl)cc1 | 0.7% (inactive) | 2.2 | 0.5% (inactive) | 11% (inactive) | 2.3% (inactive) | -0.1% (inactive) | 5.6% (inactive) | 8.9% (inactive) | 4% (inactive)
6 | CC(C)c1cc2c(cc1S(=O)(=O)O)[C@@]1(C)CCC[C@@](C)(C(=O)O)[C@@H]1CC2 | -1% (inactive) | -3.3 | 1.4% (inactive) | 3.3% (inactive) | -20.8% (inactive) | -1.8% (inactive) | 5.2% (inactive) | -5.2% (inactive) | 11.9% (inactive)
7 | O=C(C1CCCCC1)N1CC(=O)N2CCCc3ccccc3C2C1 (stereo unspecified) | 1.4% (inactive) | 2.7 | 0.6% (inactive) | 6.6% (inactive) | 12.9% (inactive) | 5.2% (inactive) | -9.2% (inactive) | -250% (inactive) | -3.1% (inactive)
8 | Cc1c(C)c2c(c(C)c1OC(=O)CCC(=O)OCCO)CC[C@@](C)(CCC[C@H](C)CCC[C@H](C)CCCC(C)C)O2 | 0% (inactive) | -0.6 | 0.25% (inactive) | 116% (active) | 17.4% (inactive) | 23% (active) | 122% (active) | 157% (active) | 101% (active)
9 | CN(C)[C@@H]1C(=O)C(C(N)=O)=C(O)[C@@]2(O)C(=O)C3=C(O)c4c(O)cccc4C[C@H]3C[C@@H]12 | 11% (inactive) | -0.5 | -3% (inactive) | 98.1% (active) | -5.9% (inactive) | 18.7% (inactive) | 75.5% (active) | 100% (active) | 89.5% (active)
10 | O=C(Cn1ccnc1[N+](=O)[O-])NCc1ccccc1 | -0.6% (inactive) | 0.4 | -1.9% (inactive) | -22.5% (inactive) | -8.5% (inactive) | -4.4% (inactive) | 1.8% (inactive) | 7.9% (inactive) | 1% (inactive)
11 | O=C(c1ccco1)N1CCNCC1 | 4.5% (inactive) | -0.4 | 0.1% (inactive) | -3.6% (inactive) | -16.6% (inactive) | -0.5% (inactive) | -8.9% (inactive) | -21.1% (inactive) | 5.4% (inactive)
12 | COC(=O)C1=C(C)NC(C)=C(C(=O)OCC(C)=O)C1c1ccccc1[N+](=O)[O-] (stereo unspecified) | 1.6% (inactive) | 1.2 | -0.3% (inactive) | 25.5% (inactive) | 7% (inactive) | -2.7% (inactive) | 39.1% (inactive) | 69.6% (active) | 28.3% (inactive)
13 | C/C=C/c1ccc(O)c(OC)c1 | 9.7% (inactive) | 0.5 | -0.1% (inactive) | 2.5% (inactive) | -5.2% (inactive) | -3.8% (inactive) | 8.25% (inactive) | 51.6% (active) | 18.6% (inactive)
14 | COC(=O)c1cc(Cl)c(NC(C)=O)cc1OC | 1.9% (inactive) | 0.7 | 0.95% (inactive) | -12.1% (inactive) | -7.7% (inactive) | 1.2% (inactive) | -1.4% (inactive) | -23.1% (inactive) | -11.9% (inactive)
15 | OC[C@]1(O)OC[C@@H](O)[C@H](O)[C@@H]1O | 3.7% (inactive) | 0.4 | -1.9% (inactive) | -2.95% (inactive) | 7.1% (inactive) | -6% (inactive) | -4.9% (inactive) | 92.3% (active) | 9.6% (inactive)
16 | C=Cc1ccccc1 | -2.1% (inactive) | -0.8 | 3.5% (inactive) | -5% (inactive) | -9.4% (inactive) | -1.4% (inactive) | 6.9% (inactive) | 0.4% (inactive) | 1.7% (inactive)
17 | CC(C(O)c1ccccc1)N(C)CCOC(c1ccccc1)c1ccccc1 (stereo unspecified) | 4.3% (inactive) | 2.3 | 2.45% (inactive) | 77.3% (active) | 14.1% (inactive) | 7.4% (inactive) | 86.9% (active) | 133% (active) | 81.5% (active)
18 | CCOC(=O)[C@@H](N)CS | -2% (inactive) | -1 | 2.3% (inactive) | -17.1% (inactive) | 2.3% (inactive) | 21% (active) | -5.6% (inactive) | 34.7% (inactive) | 4.2% (inactive)
19 | CCS(=O)(=O)c1ccc(OC)c(C(=O)OC)c1 | -0.3% (inactive) | -1.7 | 0.9% (inactive) | -5.9% (inactive) | -10% (inactive) | 1% (inactive) | 7.3% (inactive) | -1.8% (inactive) | 8.8% (inactive)
20 | O=C(O)c1ccccc1-c1ccc(C(F)(F)F)cc1 | 2.2% (inactive) | 0.7 | -0.1% (inactive) | -52.5% (inactive) | 21.5% (inactive) | 5.5% (inactive) | -0.77% (inactive) | 31.1% (inactive) | -11.8% (inactive)
21 | O=S(=O)(O)CC(S)CS (stereo unspecified) | -1% (inactive) | -0.1 | -3.4% (inactive) | -25.4% (inactive) | -1.9% (inactive) | -7% (inactive) | 4.3% (inactive) | 3.8% (inactive) | -6.6% (inactive)
22 | COC(=O)c1cc(Cl)ccc1OC | -0.1% (inactive) | -1.6 | 1.5% (inactive) | 1.2% (inactive) | -13.8% (inactive) | 2.6% (inactive) | 8.2% (inactive) | -4.7% (inactive) | 0.3% (inactive)
23 | O=C(CCN1CCN(CCO)CC1)N1c2ccccc2Sc2ccc(C(F)(F)F)cc21 | 2.5% (inactive) | 1.4 | 8.2% (inactive) | 50.2% (active) | 25.8% (inactive) | 2.4% (inactive) | 49.2% (inactive) | 96.4% (active) | 58.8% (active)
24 | CCOCCn1c(C2CCN(CCc3ccc(C(C)(C)C(=O)O)cc3)CC2)nc2ccccc21 | -0.1% (inactive) | 1.3 | -0.3% (inactive) | -2.4% (inactive) | 3.7% (inactive) | -2.2% (inactive) | -1.6% (inactive) | -6.3% (inactive) | -10.2% (inactive)
25 | CC(C)[N+](C)(C)CC(O)COc1cccc2ccccc12 (stereo unspecified) | -2.3% (inactive) | -0.7 | 2.4% (inactive) | 7.2% (inactive) | -21% (inactive) | 3% (inactive) | 34.1% (inactive) | -0.7% (inactive) | 5.7% (inactive)
26 | CCCC(=O)O[C@]1(C(=O)CCl)[C@@H](C)C[C@H]2[C@@H]3CCC4=CC(=O)C=C[C@]4(C)[C@@]3(F)C(=O)C[C@@]21C | 3.8% (inactive) | -0.1 | 3% (inactive) | 0.4% (inactive) | 36.7% (inactive) | -0.4% (inactive) | 70.5% (active) | 99.8% (active) | 47% (inactive)
27 | COc1cc([C@@H]2c3cc4c(cc3[C@@H](O[C@@H]3O[C@@H]5CO[C@@H](C)O[C@@H]5[C@H](O)[C@@H]3O)[C@H]3COC(=O)[C@H]23)OCO4)cc(OC)c1O | 44.6% (active) | 18.8 | 1.2% (inactive) | 21.9% (inactive) | 104% (active) | 0.6% (inactive) | 53.9% (active) | 73.1% (active) | 49.6% (inactive)
28 | CCCC(CCC)(C(=O)OCC)C(=O)OCC | -1.3% (inactive) | -2.9 | 2.1% (inactive) | 11.4% (inactive) | -3.8% (inactive) | 3.5% (inactive) | 12.2% (inactive) | 1.4% (inactive) | -4.9% (inactive)
29 | COC(=O)c1cc(S(C)(=O)=O)ccc1OC | 1% (inactive) | 3.6 | 2% (inactive) | -2.3% (inactive) | -4.1% (inactive) | -1.3% (inactive) | 6.4% (inactive) | -3.4% (inactive) | -1.9% (inactive)
